Test results as given in PubChem BioAssay (NCI).
The panel holds about 83,000 compounds, 20% with a hit somewhere; the sample as a whole holds those more often.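 Each cell line was grown in a 96-well plate and treated with one concentration of compound for 48 hours. Values below 10 were considered active.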 Calls of active or inactive are those of the source.

How the values were obtained:
Assay in all cases: NCI-60 one-dose screen, 48 h (100 = growth as untreated, 0 = no growth, -100 = all killed)
Settings in all cases: 10 µM unless noted
NCI-H23 lung = test system: NCI-H23 lung
NCI-H226 lung = test system: NCI-H226 lung
NCI-H322M lung = test system: NCI-H322M lung
HOP-62 NSCLC = test system: HOP-62 NSCLC
NCI-H460 lung = test system: NCI-H460 lung
NCI-H522 lung = test system: NCI-H522 lung
A549/ATCC NSCLC = test system: A549/ATCC NSCLC
786-0 renal = test system: 786-0 renal
COLO 205 colon = test system: COLO 205 colon
DU-145 prostate = test system: DU-145 prostate
K-562 leukemia = test system: K-562 leukemia
MALME-3M melanoma = test system: MALME-3M melanoma
MDA-MB-231 breast = test system: MDA-MB-231 breast
RXF 393 renal = test system: RXF 393 renal
SF-268 CNS = test system: SF-268 CNS
SF-295 CNS = test system: SF-295 CNS
SF-539 CNS = test system: SF-539 CNS
UACC-257 melanoma = test system: UACC-257 melanoma
M14 melanoma = test system: M14 melanoma

Measured: growth

CC1(C)OC2OC3C(CN)OC(c4ccccc4)OC3C2O1 (configuration not stated)
inactive: NCI-H23 lung 99.5% | NCI-H226 lung 107% | NCI-H322M lung 125% | HOP-62 NSCLC 93.9% | NCI-H460 lung 124% | NCI-H522 lung 99% | A549/ATCC NSCLC 107% | 786-0 renal 104% | COLO 205 colon 103% | DU-145 prostate 108% | K-562 leukemia 104% | MALME-3M melanoma 120% | MDA-MB-231 breast 101% | RXF 393 renal 122% | SF-268 CNS 93.2% | SF-295 CNS 123% | SF-539 CNS 106% | UACC-257 melanoma 105% | M14 melanoma 120%

O=C(O)c1cc2cc(OCc3ccccc3)ccc2[nH]1
inactive: NCI-H23 lung 103% | NCI-H226 lung 107% | NCI-H322M lung 99% | HOP-62 NSCLC 93.8% | NCI-H460 lung 98.4% | NCI-H522 lung 90.3% | A549/ATCC NSCLC 90.9% | 786-0 renal 115% | COLO 205 colon 93.7% | DU-145 prostate 114% | K-562 leukemia 112% | MDA-MB-231 breast 99.1% | RXF 393 renal 111% | SF-268 CNS 99.9% | SF-295 CNS 108% | SF-539 CNS 87.5% | UACC-257 melanoma 48% | M14 melanoma 106%
active: MALME-3M melanoma -20.3%

COc1ccc2nc3cc(Cl)ccc3c(NC(=O)CSc3ccc(Cl)cc3)c2c1
active: NCI-H23 lung -90% | NCI-H226 lung -44.4% | NCI-H322M lung -90.1% | HOP-62 NSCLC -99.5% | NCI-H460 lung -84.4% | NCI-H522 lung -96.5% | A549/ATCC NSCLC -69.4% | 786-0 renal -98.2% | COLO 205 colon -20.1% | DU-145 prostate -98.3% | K-562 leukemia -3.86% | MALME-3M melanoma -77.1% | MDA-MB-231 breast -69.3% | RXF 393 renal -99.1% | SF-268 CNS -88.9% | SF-295 CNS -86.2% | SF-539 CNS -91.9% | UACC-257 melanoma -90% | M14 melanoma -97.4%

COc1ccc(NC(=O)Cn2c(=O)sc3c(-c4ccc(Cl)cc4)cc(-c4ccc(Cl)cc4)nc32)cc1
inactive: NCI-H23 lung 91% | NCI-H226 lung 108% | NCI-H322M lung 95.1% | HOP-62 NSCLC 97.8% | NCI-H460 lung 102% | NCI-H522 lung 70% | A549/ATCC NSCLC 96.7% | 786-0 renal 88.7% | COLO 205 colon 100% | DU-145 prostate 96.7% | K-562 leukemia 85.1% | MALME-3M melanoma 112% | MDA-MB-231 breast 110% | RXF 393 renal 110% | SF-268 CNS 93.1% | SF-295 CNS 95.8% | SF-539 CNS 98% | UACC-257 melanoma 115% | M14 melanoma 94.1%

C=CCN1C(=O)/C(=c2\sc3n(c2=O)C2C(NN=3)N(CC)C(=O)N2CC)c2ccccc21 (configuration not stated)
active: NCI-H460 lung 9.1% | NCI-H522 lung -15.9% | COLO 205 colon -14.2% | RXF 393 renal 7.25% | SF-539 CNS 4.08%
inactive: NCI-H23 lung 26.7% | NCI-H226 lung 62.7% | NCI-H322M lung 49.4% | HOP-62 NSCLC 32.4% | A549/ATCC NSCLC 23.9% | 786-0 renal 32.3% | DU-145 prostate 17% | K-562 leukemia 10% | MALME-3M melanoma 66% | MDA-MB-231 breast 47.1% | SF-268 CNS 47.3% | SF-295 CNS 12.9% | UACC-257 melanoma 63.3% | M14 melanoma 14.4%

c1cc(C2CCCCC2)ccc1-c1cnc2nonc2n1
active: NCI-H522 lung -2.99% | COLO 205 colon 2.48% | K-562 leukemia 5.7% | RXF 393 renal -3.18% | SF-539 CNS 0.0756% | M14 melanoma -16.7%
inactive: NCI-H23 lung 38.7% | NCI-H226 lung 47.5% | NCI-H322M lung 50.1% | HOP-62 NSCLC 18.5% | NCI-H460 lung 14.4% | A549/ATCC NSCLC 34.6% | 786-0 renal 13.5% | DU-145 prostate 13.8% | MALME-3M melanoma 48.8% | MDA-MB-231 breast 18.6% | SF-268 CNS 32% | SF-295 CNS 28.3% | UACC-257 melanoma 42.6%

COc1ccc2c(c1)sc1nc(-c3ccccc3)c(-c3cccc4ccccc34)n12
active: NCI-H460 lung 8.82% | NCI-H522 lung -11% | COLO 205 colon 6.28% | RXF 393 renal 7.5% | SF-295 CNS -38.7% | SF-539 CNS 0.248%
inactive: NCI-H23 lung 39.3% | NCI-H226 lung 68.2% | NCI-H322M lung 57.9% | HOP-62 NSCLC 64.4% | A549/ATCC NSCLC 24.2% | 786-0 renal 51.7% | DU-145 prostate 18.9% | K-562 leukemia 15% | MALME-3M melanoma 51.5% | MDA-MB-231 breast 39.7% | SF-268 CNS 50.8% | UACC-257 melanoma 68.4% | M14 melanoma 21%

CC(=O)O[C@H]1CC[C@]2(C)[C@H]3CC=C4[C@@H]5CC(C)(C)CC[C@]5(C(=O)OCC(COC(=O)C(Cl)Cl)(COC(=O)C(Cl)Cl)NC(=O)C(Cl)Cl)CC[C@@]4(C)[C@]3(C)CC[C@H]2C1(C)C
inactive: NCI-H23 lung 87.6% | NCI-H226 lung 94.2% | NCI-H322M lung 89.1% | HOP-62 NSCLC 79% | NCI-H460 lung 49.4% | NCI-H522 lung 41.1% | A549/ATCC NSCLC 31.5% | 786-0 renal 63.9% | COLO 205 colon 47.8% | DU-145 prostate 62.2% | K-562 leukemia 38.8% | MALME-3M melanoma 83.1% | MDA-MB-231 breast 82.9% | RXF 393 renal 74.7% | SF-268 CNS 56.1% | SF-295 CNS 80.4% | SF-539 CNS 86.8% | UACC-257 melanoma 42.5% | M14 melanoma 67.2%
